Results as given in PubChem BioAssay AID434992 (The Scripps Research Institute Molecular Screening Center, 2010).
Calls of active or inactive are those of the source. The rule behind the calls is not given here.

Assay: PubChem AID 434992

SMILES: FC(F)(F)c1ccc2c(c1)Nc1ccccc1S2
- outcome: inactive
